Source: PubChem (National Center for Advancing Translational Sciences (NCATS))
G9a block: blocks human histone lysine methyltransferase G9a. G9a H3K9 monomethylation, AlphaScreen, 2 h. 350,000 compounds, 8.8% hits. AID 504332. Potency, µM (highest dose often 102 µM), hits mostly inhibitors; note: nearly all actives have a fitted effect of over 75% in size
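Quantitative HTS format: methyltransferase activity on a biotin-tagged H3K9 peptide is measured by AlphaScreen, using a rabbit anti-monomethyl-H3K9 antibody with streptavidin donor and anti-IgG acceptor beads. Final levels are 20 nM enzyme, 500 nM peptide, 20 uM SAM; 2 h RT.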
PI5P4K alpha inh: PI5P4K alpha (human) kinase inhibition; P48426; PI5P4Kalpha enzyme, ADP-Glo luminescence, 60 min; hits give low values; max response, %; 330,000 compounds, 1.2% hits; AID 652105; active = max response of -50% or lower; inconclusive = between -30% and -50%; inactive = -30% or higher; note: value at the top dose of about 77 µM
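ADP-Glo luminescence end-point after a 60 min room-temperature kinase reaction. PI5P4Kalpha and substrate in HEPES pH 7.4 buffer with EGTA, 0.1% CHAPS and 5% DMSO; ATP at 5 microM final.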
BAZ2B inh: BAZ2B (human) inhibition. AlphaScreen BAZ2B-H3K14Ac peptide displacement. Q9UIF8. 360,000 compounds, 4.4% hits. AID 504333. Potency, µM (top dose mostly 114 µM), actives largely listed as inhibitors; note: nearly all actives have a fitted effect of over 60% in size
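Multi-concentration screen (max 110 uM) measuring displacement of acetylated histone H3 peptide from BAZ2B by AlphaScreen, using 50 nM protein, 50 nM peptide and 10 ug/mL streptavidin donor plus Ni-chelate acceptor beads.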
PLK1 PBD inh: blocks phosphopeptide binding to human PLK1 polo-box domain | 360,000 compounds, 2.8% hits | Potency, µM, actives largely listed as inhibitors | AID 720504 | P53350 | Plk1 PBD binding of FITC phosphopeptide, fluorescence polarization; note: series mostly up to about 57 µM; nearly all actives have a fitted effect of over 65% in size
JMJD2A Tudor inh: JMJD2A Tudor domain (human) inhibition; O75164; AlphaScreen JMJD2A-Tudor / H3K4me3 peptide binding; Potency, µM (series often up to 114 µM), hits mostly inhibitors; 390,000 compounds, 4.4% hits; AID 504339; note: nearly all actives have a fitted effect of over 50% in size
HP1b chromo inh: inhibitors of HP1-beta chromodomain binding to methylated histone tails | AlphaScreen HP1-beta / biotin-H3K9me3 peptide binding | 390,000 compounds, 0.56% hits | AID 540317 | Potency, µM (doses to about 114 µM), usual class: inhibitors | P83916; note: nearly all actives have a fitted effect of over 70% in size
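Compound inhibition of the preformed complex between 50 nM HP1-beta and 50 nM biotinylated H3K9me3 peptide was read by AlphaScreen. Buffer was PBS pH 7.4 with 0.01% Tween-20. Incubations ran 30 min at room temperature, with 10 ug/mL donor/acceptor beads.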
Large screens that a line does not name were inactive. An excerpt weighted towards active compounds, which were near 12% of everything screened. Unless noted, calls come from the whole dose curve; as a rule, active = well fitted curve in the direction sought with a large enough effect; inconclusive = small, poorly fitted or top-dose-only effect, or another doubt; inactive = no such curve, though single readings can be large; an effect the other way counts as inactive or inconclusive.

CCOC(=O)N1CCN(C(=O)c2ccc(CNS(=O)(=O)c3ccc(C)cc3)cc2)CC1	none
CC(=O)N(C)c1ccc(C=C2C=Cc3ccccc32)cc1	PLK1 PBD inh inconclusive, JMJD2A Tudor inh 79µM, HP1b chromo inh inconclusive (no result: G9a block, BAZ2B inh)
O=[N+]([O-])c1ccc(/C=N/N2CCN(c3ccncc3S(=O)(=O)N3CCCCC3)CC2)cc1	none
COc1cc(NC(=O)Cc2cccs2)cc(OC)c1	PLK1 PBD inh 3.4µM, HP1b chromo inh inconclusive
CCCCC(=O)Nc1ccc(OCc2cc(=O)n3c(C)csc3n2)cc1	none (no result: PI5P4K alpha inh, PLK1 PBD inh)
CCOC(=O)C1=CCN(S(=O)(=O)c2ccccc2Br)C1c1ccc(Cl)c(Cl)c1 (stereo unspecified)	none (no result: G9a block, BAZ2B inh, JMJD2A Tudor inh, HP1b chromo inh)
COc1cccc(NC(=O)CCC(=O)N2CC(C)Oc3ccc(C)cc32)c1 (stereo unspecified)	none
C[n+]1nc(Nc2cccc3ccccc23)sc1-c1ccc(C(=O)O)cc1	none (no result: PI5P4K alpha inh, PLK1 PBD inh, JMJD2A Tudor inh, HP1b chromo inh)
CCc1ccc(NC(=O)CN2C(=O)C(c3ccc(C)cc3)=NC23CCCCC3)cc1	none (no result: PI5P4K alpha inh, PLK1 PBD inh)
Cc1csc(NC(=O)c2cccnc2)n1	none
CN(C)C(=O)CCc1ccc2c3c([nH]c2c1)[C@]1(C)[C@@H](C(=O)N2CCOCC2)C[C@H](CC(=O)NCc2cccc(C(F)(F)F)c2)C(=O)N1CC3	none (no result: G9a block, BAZ2B inh)
CC(=O)c1ccc(S(=O)(=O)Nc2ccc(-c3ccc4nnc(C)n4n3)cc2)cc1	PI5P4K alpha inh inconclusive, BAZ2B inh 71µM
O=C(Nc1cc2c3c(c1)CC(=O)N3CCC2)C1CC1	none
CCN1CCSc2ccc(C(=O)Nc3ccc(NC(C)=O)cc3)cc21	G9a block 50.1µM
CN(C(=O)CSc1cn(CC(=O)N2CCOCC2)c2ccccc12)c1ccccc1	PLK1 PBD inh 11.9µM
CCOc1ccc(C2NC(=O)c3c(COC)cc(C)nc3N2Cc2ccccc2)cc1OC (stereo unspecified)	none (no result: PI5P4K alpha inh, PLK1 PBD inh)
Cc1ccc(-n2ncc3c2CC(C)(C)CC3NC(=O)CCN2CCCCC2=O)cc1 (stereo unspecified)	none (no result: G9a block)
COc1cc(OC)c(NC(=O)N2CCC(CN3CCCC3)CC2)cc1Cl	none (no result: PI5P4K alpha inh, PLK1 PBD inh)
C/C(CCN1CCCCc2nc(C)c(C)cc21)=N\OC[C@@H](O)[C@H]1O[C@@H]2OC(C)(C)O[C@@H]2[C@H]1O	G9a block 50.1µM (no result: PI5P4K alpha inh, PLK1 PBD inh, JMJD2A Tudor inh, HP1b chromo inh)
C=CC(=O)NCC1OCCc2ccccc21 (stereo unspecified)	none
COc1ccc(CCNC(=O)c2cc(=O)c3cc(C)ccc3o2)cc1OC	none
COc1ccc2[nH]c(=O)c(CN(C3CCCCC3)C(c3nnnn3Cc3ccco3)C(C)C)cc2c1 (stereo unspecified)	G9a block 22µM, PI5P4K alpha inh -67, PLK1 PBD inh inconclusive, JMJD2A Tudor inh inconclusive, HP1b chromo inh inconclusive
Cc1ccc2nc(-c3ccc(NC(=O)COC(=O)c4ccc(=O)[nH]c4)cc3)sc2c1	JMJD2A Tudor inh 45µM
Cc1cc(C)nc(-n2nc(C)c3c(=O)[nH]c(C(F)(F)F)nc32)n1	JMJD2A Tudor inh 79.4µM
O=C(Cn1ccc2ccccc2c1=O)NCC(=O)Nc1ccc(F)cc1F	none
O=C(CN1C(=O)CSc2ccc(S(=O)(=O)N3CCCCC3)cc21)NCc1cccnc1	G9a block inconclusive
Cc1ccc(Cn2c(O)c(N=NC(=S)Nc3ccccc3F)c3ccccc32)cc1	G9a block 11.2µM, BAZ2B inh 39.8µM, JMJD2A Tudor inh inconclusive
COc1cc2c(cc1OC)CN(C(=S)Nc1cccc(Cl)c1C)CC2	none
COc1ccc(Nc2nc(N)nc(CSC(=S)N3CCCCC3C)n2)cc1 (stereo unspecified)	G9a block inconclusive, JMJD2A Tudor inh inconclusive
Cc1ccc(CCNC(=O)c2ccc3c(c2)c(C)c(C)n3Cc2ccccc2)cc1	none (no result: PI5P4K alpha inh, PLK1 PBD inh)
COc1cc2c3nnc(-c4ccccc4)c-3cn(Cc3ccccc3F)c2cc1OC	PLK1 PBD inh 21µM
Cc1cccc(C2c3[nH]c4ccccc4c3CCN2C(=O)c2ocnc2C)n1 (stereo unspecified)	G9a block 31.6µM, BAZ2B inh 79.4µM
CCOC(=O)c1c(NC(=O)c2noc(C)c2[N+](=O)[O-])sc(C(C)=O)c1C	G9a block 40µM, PI5P4K alpha inh inconclusive, PLK1 PBD inh 24µM
O=C(O)CCC(=O)N1N=C(c2ccccc2)CC1c1ccc2c(c1)OCO2 (stereo unspecified)	none
Cc1ccccc1NC(=S)c1nc2ccccc2[nH]1	BAZ2B inh 11µM, JMJD2A Tudor inh inconclusive
Nc1nc(=S)c2n[nH]nc2[nH]1	JMJD2A Tudor inh 17.8µM (no result: G9a block, PI5P4K alpha inh, BAZ2B inh, PLK1 PBD inh)
CCc1ccc(-n2c(N3CCN(c4ccc(F)cc4)CC3)nc3ccccc3c2=O)cc1	G9a block inconclusive (no result: PI5P4K alpha inh, BAZ2B inh, PLK1 PBD inh)
COc1ccc(C2/C(=C(\O)c3ccc4c(c3)OCCO4)C(=O)C(=O)N2Cc2cccnc2)cc1 (stereo unspecified)	none
C#CCN(C(=O)C1CCC(=O)N(CCc2cccc(F)c2)C1)C1CCCCC1 (stereo unspecified)	none (no result: G9a block, BAZ2B inh, JMJD2A Tudor inh, HP1b chromo inh)
NS(=O)(=O)c1ccc(CCNC(=O)CSc2ccc([N+](=O)[O-])cc2)cc1	G9a block inconclusive, PLK1 PBD inh inconclusive
O=C(/C=C/[C@H]1O[C@@H](n2ccc(=O)[nH]c2=O)[C@H](O)[C@@H]1O)NCCc1c[nH]c2ccccc12	none (no result: G9a block, BAZ2B inh, JMJD2A Tudor inh, HP1b chromo inh)
Cc1ccc(Sc2ccc(CN3CCCC3)cc2[N+](=O)[O-])cc1	G9a block inconclusive, BAZ2B inh inconclusive, JMJD2A Tudor inh 44.7µM, HP1b chromo inh inconclusive
CCOc1ccccc1NC(=S)N1CCN(c2ccccc2F)CC1	none (no result: G9a block)
Cn1cc([N+](=O)[O-])c(C(=O)NNC(=O)c2ccc([N+](=O)[O-])cc2)n1	G9a block 45µM, JMJD2A Tudor inh inconclusive, HP1b chromo inh inconclusive
COc1ccc(Cc2n[nH]c(=S)n2-c2ccc3c(c2)OCCO3)cc1	G9a block 8.91µM, JMJD2A Tudor inh 6.31µM
NC(N)=Nc1nc2ccccc2o1	G9a block inconclusive, JMJD2A Tudor inh 13µM
Cc1ccc(C(=O)c2cc(C)sc2NC(=O)CN2CCN(C(=O)c3ccco3)CC2)cc1	G9a block 32µM, BAZ2B inh inconclusive, JMJD2A Tudor inh inconclusive, HP1b chromo inh inconclusive
CCOC(=O)N1CCN(S(=O)(=O)c2ccc(C(=O)N(CCN(C)C)c3nc4ccc(CC)cc4s3)cc2)CC1	G9a block 50.1µM, BAZ2B inh inconclusive, JMJD2A Tudor inh inconclusive
COC(=O)c1c(C)[nH]c(O)c1C=Nc1ccc(C#N)cc1	G9a block 18µM, BAZ2B inh 100µM, JMJD2A Tudor inh inconclusive
CCOC(=O)c1c(-c2ccc(C)cc2)csc1NC(=O)c1cc(=O)c2cc(C)cc(C)c2o1	G9a block 7.1µM, HP1b chromo inh inconclusive (no result: PI5P4K alpha inh, PLK1 PBD inh)
